Measured values taken from PubChem BioAssay.
The source made the active and inactive calls. Unless noted, how the calls were made is not given here.

Assays:
[1] = compounds binding Alexa647 anti-His antibody – biochemical, small-molecule microarray, 635 nm fluorescence, artefact control for SMM control protein annotation, primary screen (AID 1128); settings: higher = more signal;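 further: score merges feature fluorescence with signal-to-noise for each printed compound spot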
[2] = tested on: Human papillomavirus type 1a E7 protein (residues 1-88); assay: HPV1a E7 small-molecule binders, primary screen, biochemical, small-molecule microarray, residues 1-88, 635 nm (AID 1129); settings: small-molecule microarray binding, fluorescence 635 nm; higher = more signal
[3] = biological target: Focal adhesion kinase 1 (Homo sapiens) (UniProt Q05397); assay: PTK2 protein binding on printed compound slides – biochemical, small-molecule microarray, 635/667 nm fluorescence, BSA, DTT, primary screen (AID 1130); settings: 635 nm fluorescence, higher = more signal;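 further: composite of spot emission at 667 nm and signal to noise over triplicate slides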
Focal adhesion kinase 1 (Homo sapiens), sequence (Q05397 whole entry, looked up): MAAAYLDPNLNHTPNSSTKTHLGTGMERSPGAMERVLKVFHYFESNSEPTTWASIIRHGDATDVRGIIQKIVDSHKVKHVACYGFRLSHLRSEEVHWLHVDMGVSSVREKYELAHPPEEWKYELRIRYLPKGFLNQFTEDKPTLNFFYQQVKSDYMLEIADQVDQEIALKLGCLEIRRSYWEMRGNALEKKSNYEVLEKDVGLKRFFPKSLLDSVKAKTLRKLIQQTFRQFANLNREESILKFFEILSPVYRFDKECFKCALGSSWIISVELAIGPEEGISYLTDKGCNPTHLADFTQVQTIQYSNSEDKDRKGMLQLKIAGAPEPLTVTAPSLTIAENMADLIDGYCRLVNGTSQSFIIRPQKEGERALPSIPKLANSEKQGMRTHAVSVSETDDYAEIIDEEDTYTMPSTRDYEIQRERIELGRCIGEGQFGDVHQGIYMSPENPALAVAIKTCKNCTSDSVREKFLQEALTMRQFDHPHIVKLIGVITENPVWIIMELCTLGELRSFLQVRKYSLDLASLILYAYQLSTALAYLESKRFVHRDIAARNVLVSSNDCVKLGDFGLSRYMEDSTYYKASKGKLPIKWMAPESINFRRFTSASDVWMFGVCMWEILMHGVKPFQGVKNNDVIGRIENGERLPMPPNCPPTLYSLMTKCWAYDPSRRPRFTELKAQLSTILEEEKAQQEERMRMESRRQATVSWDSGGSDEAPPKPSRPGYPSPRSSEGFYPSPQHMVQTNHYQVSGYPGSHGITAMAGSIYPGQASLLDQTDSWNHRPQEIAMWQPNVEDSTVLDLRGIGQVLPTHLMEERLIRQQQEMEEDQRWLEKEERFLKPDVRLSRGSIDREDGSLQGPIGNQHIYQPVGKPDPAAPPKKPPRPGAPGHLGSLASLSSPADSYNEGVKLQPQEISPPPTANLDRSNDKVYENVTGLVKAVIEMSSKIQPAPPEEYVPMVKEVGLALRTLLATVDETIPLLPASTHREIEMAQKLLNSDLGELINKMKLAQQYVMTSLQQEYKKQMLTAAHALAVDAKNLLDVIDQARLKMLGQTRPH

[4] = tested on: Fibrinogen (Alexa647-labelled); assay: Alexa647-fibrinogen binding to printed small molecules – biochemical, small-molecule microarray, 635/667 nm fluorescence, artefact control for SMM control-protein annotation, profiling panel (AID 1131); settings: fibrinogen-A647 binding fluorescence, higher = more signal;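 further: z-score merges 667 nm fluorescence with per-spot signal-to-noise over triplicate slides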
[5] = biological target: Follistatin (Homo sapiens) (UniProt P19883); assay: FST protein binding to printed compounds – biochemical, small-molecule microarray, 635/667 nm fluorescence, primary screen (AID 1132); settings: 635 nm fluorescence, higher = more signal
Follistatin (Homo sapiens), sequence (P19883 whole entry, looked up): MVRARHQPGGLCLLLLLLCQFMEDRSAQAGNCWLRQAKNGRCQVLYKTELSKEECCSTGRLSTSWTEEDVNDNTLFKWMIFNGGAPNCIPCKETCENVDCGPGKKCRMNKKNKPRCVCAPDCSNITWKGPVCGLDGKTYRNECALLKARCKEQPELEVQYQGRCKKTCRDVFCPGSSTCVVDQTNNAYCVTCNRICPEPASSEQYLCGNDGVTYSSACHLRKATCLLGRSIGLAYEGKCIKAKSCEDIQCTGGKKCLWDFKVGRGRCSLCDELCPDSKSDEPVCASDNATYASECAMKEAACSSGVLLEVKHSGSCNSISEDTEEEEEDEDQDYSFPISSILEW

[6] = biological target: Fibroblast growth factor 2 (Homo sapiens) (UniProt P09038); assay: basic fibroblast growth factor binding to printed compounds – biochemical, small-molecule microarray, 635/667 nm fluorescence, primary screen (AID 1133); settings: FGF2, fluorescence 635/667, higher = more signal
Fibroblast growth factor 2 (Homo sapiens), sequence (P09038 whole entry, looked up): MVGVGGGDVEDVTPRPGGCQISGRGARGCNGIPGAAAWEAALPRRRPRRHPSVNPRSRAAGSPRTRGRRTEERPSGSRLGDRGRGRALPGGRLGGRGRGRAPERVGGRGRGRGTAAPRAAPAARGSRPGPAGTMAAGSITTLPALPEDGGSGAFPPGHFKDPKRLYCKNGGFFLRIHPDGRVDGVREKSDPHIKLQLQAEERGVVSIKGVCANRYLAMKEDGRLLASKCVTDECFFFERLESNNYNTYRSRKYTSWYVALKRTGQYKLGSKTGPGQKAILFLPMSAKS

[7] = JC-1 mitochondrial potential readout, lung cancer cells – cell-based, A549, JC-1 fluorescence, basal, 24 h, 100 nL, profiling panel (AID 1138); settings: higher = more signal;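 further: A549 lung adenocarcinoma cells under basal conditions with no added stimulus; test concentration not given here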
[8] = tested on: Lefty1; assay: Lefty1 protein binding to printed compounds – biochemical, small-molecule microarray, 635/667 nm fluorescence, primary screen (AID 1139); settings: fluorescence 635/667, higher = more signal
[9] = tested on: wheat germ agglutinin (Triticum aestivum), Alexa647-labelled; assay: Alexa647-WGA lectin binding to printed small molecules – biochemical, small-molecule microarray, 635/667 nm fluorescence, artefact control for SMM control-protein annotation, profiling panel (AID 1140); settings: WGA-A647 binding, 635 nm fluorescence, higher = more signal;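 further: score merges 667 nm feature emission with signal to noise over triplicate slides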
[10] = biological target: Luciferin 4-monooxygenase (Photinus pyralis) (UniProt P08659); assay: inhibition of purified Photinus pyralis luciferase – biochemical, luminescence, purified enzyme, 2006 set, primary screen (AID 1141); settings: purified firefly luciferase, SteadyGlo luminescence, 30 min; higher = more signal, called active from +8 up or from −8 down;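 further: cell-free assay with purified firefly luciferase at 100 ng per well in PBS; test concentration not given here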
Luciferin 4-monooxygenase (Photinus pyralis), sequence (P08659 whole entry, looked up): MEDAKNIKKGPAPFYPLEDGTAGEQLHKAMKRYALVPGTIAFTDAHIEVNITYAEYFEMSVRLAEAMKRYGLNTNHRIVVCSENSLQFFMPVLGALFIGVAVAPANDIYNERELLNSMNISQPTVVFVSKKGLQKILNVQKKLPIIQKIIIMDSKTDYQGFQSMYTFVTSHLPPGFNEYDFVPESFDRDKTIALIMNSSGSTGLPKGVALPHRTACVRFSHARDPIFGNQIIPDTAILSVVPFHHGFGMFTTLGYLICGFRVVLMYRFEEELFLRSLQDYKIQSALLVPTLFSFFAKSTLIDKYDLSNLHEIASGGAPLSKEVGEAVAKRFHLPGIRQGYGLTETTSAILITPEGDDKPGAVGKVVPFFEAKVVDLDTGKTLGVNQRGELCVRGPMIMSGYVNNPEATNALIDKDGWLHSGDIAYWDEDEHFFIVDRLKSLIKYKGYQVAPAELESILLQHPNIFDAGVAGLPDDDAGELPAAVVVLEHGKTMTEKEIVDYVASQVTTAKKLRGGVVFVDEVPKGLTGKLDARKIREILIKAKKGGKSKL

[11] = tested on: Wnt5a (protein binding on small-molecule microarray); assay: small molecules binding Wnt5a protein – biophysical, small-molecule microarray, 635/667 nm fluorescence, primary screen (AID 1142); settings: 635 nm fluorescence, higher = more signal;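 further: fluorescence read at 667 nm with signal to noise per printed feature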
[12] = ATP-based viability of Huh7 replicon cells – cell-based, CellTiter-Glo luminescence, basal, 48 h, cytotoxicity control for HCV replication inhibitor project, primary screen (AID 1143); settings: higher = more signal, called active from +8 up or from −8 down;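 further: Huh7 hepatoma cells carrying a hepatitis C replication reporter with no stimulus; test concentration not given here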
[13] = Pseudomonas biofilm growth suppression – PAO1 strain, BacTiter-Glo luminescence, LB-PBS, primary screen (AID 1144); settings: P. aeruginosa PAO1 biofilm, 12 h, higher = more signal
[14] = basal CRE-LacZ reporter activity in PC12 – cell-based, unstimulated, primary screen (AID 1145); settings: no forskolin, luminescence, 4.5 h, higher = more signal, called active from +8 up or from −8 down
[15] = forskolin-driven CRE-LacZ activity in PC12 – cell-based, CRE-LacZ reporter, forskolin-stimulated, primary screen (AID 1146); settings: luminescence, 4.5 h, higher = more signal, called active from +8 up or from −8 down;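 further: PC12 cells with 6xCRE LacZ reporter stimulated by forskolin 10 µM; beta-galactosidase reporter signal reflecting CREB driven transcription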
[16] = biological target: Streptavidin (Streptomyces avidinii) (UniProt P22629); assay: compounds binding control protein streptavidin – biophysical, small-molecule microarray, 635/667 nm fluorescence, artefact control for SMM compound annotation, primary screen (AID 1147); settings: higher = more signal;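 further: signal reflects streptavidin binding to arrayed compounds as a control protein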
Streptavidin (Streptomyces avidinii), sequence (P22629 whole entry, looked up): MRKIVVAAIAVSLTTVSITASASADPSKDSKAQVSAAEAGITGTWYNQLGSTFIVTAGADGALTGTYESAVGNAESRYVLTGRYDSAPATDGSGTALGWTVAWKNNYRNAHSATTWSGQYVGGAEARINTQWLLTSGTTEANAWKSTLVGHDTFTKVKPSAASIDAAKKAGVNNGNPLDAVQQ

[17] = probe aInhba binding on compound microarray – biochemical, small-molecule microarray, 635/667 nm fluorescence, primary screen (AID 1148); settings: higher = more signal;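 further: score merges 667nm spot fluorescence with signal-to-noise for antibody binding to printed compounds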
[18] = biological target: Torsin-1A (Homo sapiens) (UniProt O14656); assay: TOR1A wild-type binding on microarray – cell lysate, small-molecule microarray, lysate, 635/667 nm, primary screen (AID 1149); settings: COS7 hTOR1A-WT lysate, 635 nm fluorescence, higher = more signal
Torsin-1A (Homo sapiens), sequence (O14656 whole entry, looked up): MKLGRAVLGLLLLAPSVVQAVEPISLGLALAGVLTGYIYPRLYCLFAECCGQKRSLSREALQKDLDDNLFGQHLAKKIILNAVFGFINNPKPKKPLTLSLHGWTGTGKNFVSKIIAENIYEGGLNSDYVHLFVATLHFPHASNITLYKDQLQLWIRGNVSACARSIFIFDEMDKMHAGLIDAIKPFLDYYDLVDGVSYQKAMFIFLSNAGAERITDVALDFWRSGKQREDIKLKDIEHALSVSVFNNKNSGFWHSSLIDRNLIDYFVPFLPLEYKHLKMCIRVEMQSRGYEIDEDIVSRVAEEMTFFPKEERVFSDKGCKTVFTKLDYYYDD

[19] = biological target: Torsin-1A (Homo sapiens) (UniProt O14656); assay: torsin A mutant lysate binding on microarrays – cell lysate, small-molecule microarray, COS7 lysate, 635/667 nm fluorescence, primary screen (AID 1150); settings: COS7 hTOR1A mutant lysate, 635 nm fluorescence, higher = more signal;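 further: score pools 667 nm emission and signal to noise measuring lysate protein binding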
[20] = tested on: Sonic hedgehog protein (Shh); assay: Sonic hedgehog microarray binding compounds – biochemical, small-molecule microarray, 635/667 nm fluorescence, primary screen (AID 1151); settings: 635 nm fluorescence, higher = more signal;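 further: Shh protein binding to compounds spotted on small-molecule microarray slides; score combines spot fluorescence intensity with signal-to-noise across triplicate slides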

Compound	composite z-score [1]	composite z-score [2]	composite z-score [3]	composite z-score [4]	composite z-score [5]	composite z-score [6]	z-score [7]	composite z-score [8]	composite z-score [9]	z-score [10]	composite z-score [11]	z-score [12]	z-score [13]	z-score [14]	z-score [15]	composite z-score [16]	composite z-score [17]	composite z-score [18]	composite z-score [19]	composite z-score [20]
O=C1OCC=C[C@H]2OC34C=CCN(CCN5CCOCC5)C(=O)[C@H]3N(CCCCCCO)C(=O)[C@@H]4[C@@H]12 (stereo not given in full)	3.21	-0.206	-0.0142	-0.469	0.277	-0.131	0.582	0.659	-0.0261	-0.689 (inactive)	0.0272	-0.39 (inactive)	1.73 (inactive)	0.862 (inactive)	-0.201 (inactive)	-0.278	-0.0604	0.135	-0.0406	0.572
COCCCNC(=O)[C@@]1(Sc2ccc(C)cc2)CC(=O)N(Cc2ccccc2)[C@@H]1c1ccc(CO)cc1	0.068	-0.277	-0.166	-1.56	-0.489	-0.236	-0.0602	-1.03	-0.4	0.542 (inactive)	-0.114	0.101 (inactive)	-0.578 (inactive)	-0.438 (inactive)	0.579 (inactive)	-0.82	-0.0193	0.366	-0.607	-0.168
O=C1NC(=O)C2C1C=CC(C(O)c1cccs1)N2Nc1ccccn1 (stereo not given)	1.23	0.532	-0.374	0.725	0.131	0.0343	0.543	0.0773	-0.0456	-1.68 (inactive)	0.0343	0.847 (inactive)	-1.39 (inactive)	-0.712 (inactive)	-1.04 (inactive)	-0.0099	-0.214	0.484	0.244	-0.0541
CCCC[C@@H]1C[C@H]1[C@@H](NC(=O)c1ccccc1)c1ccccc1	1.47	-0.23	0.202	0.244	0.671	0.085	-1.03	-0.235	0.136	1.19 (inactive)	0.209	-0.877 (inactive)	0.727 (inactive)	0.0041 (inactive)	0.79 (inactive)	0.0499	0.401	-0.477	-0.0734	-0.412
C=C(CCCC)C(=O)CC[C@H](OC(C)=O)c1ccc(CO)o1	-0.273	0.228	-0.0408	-0.332	1.03	0.361	-0.0332	0.861	-0.276	-1.77 (inactive)	0.0631	-3.11 (inactive)	-0.312 (inactive)	0.508 (inactive)	-0.79 (inactive)	-0.264	-0.0427	-0.423	0.794	1.99
CCN(CC)c1ccc(N2CC=CC34O[C@@H]5C=CCCOC(=O)C5[C@H]3C(=O)N(CCCO)[C@@H]4C2=O)cc1 (stereo not given in full)	-1.26	-1.14	0.585	-1.33	-0.0464	-0.175	0.185	0.108	-1.19	-0.546 (inactive)	-0.0601	-2.8 (inactive)	-0.657 (inactive)	0.0605 (inactive)	-1.14 (inactive)	-0.619	0.0051	-0.143	-0.419	0.327
C=CC[C@@]1(C(=O)NCCN2CCOCC2)N=C(c2ccc(OCCCO)cc2)O[C@@H]1c1ccccc1CN=[N+]=[N-]	2.83	1.23	0.269	0.216	0.898	-0.224	0.127	-0.0903	1	-3.74 (inactive)	0.13	-4.2 (inactive)	-0.557 (inactive)	0.526 (inactive)	-1.22 (inactive)	0.349	-0.197	0.598	1.16	-0.0578
COCCOC(=O)N1C(=O)[C@@]2(c3cc(C#CC4(O)CCCCCC4)ccc31)[C@H](c1ccc(O)cc1)N1[C@H](c3ccccc3)[C@H](c3ccccc3)OC(=O)[C@H]1[C@@H]2C(=O)N1CCc2cc(OC)c(OC)cc2C1	-0.083	-0.183	0.462	-1.69	-0.792	-0.505	-0.506	-0.625	0.663	0.503 (inactive)	-0.445	-2.45 (inactive)	-1.73 (inactive)	-1.7 (inactive)	-0.805 (inactive)	-1.33	-0.176	-0.576	-0.0551	-0.649
CN1C(=O)C2C(C1=O)C1C=C(c3ccc(CO)cc3)C2C(C2CC2)N1Cc1cc2c(cc1Br)OCO2 (stereo not given)	2.81	1.23	1.47	0.976	1.23	0.784	1.34	0.175	1.18	-1.9 (inactive)	0.164	-5.17 (inactive)	-0.401 (inactive)	0.622 (inactive)	-1.62 (inactive)	1.75	0.138	1.16	1.65	0.796
C=CCNC(=O)[C@H]1[C@@H]2C(=O)O[C@@H](c3ccccc3)[C@@H](c3ccccc3)N2[C@@H](c2ccc(OCCO)cc2)[C@]12C(=O)N(C(=O)OCCOC)c1ccc(C#CC3(O)CCCCCC3)cc12	0.632	1.21	1.32	0.888	1.36	1.58	0.208	1.47	0.777	-1.86 (inactive)	0.558	-2.88 (inactive)	-0.148 (inactive)	0.761 (inactive)	0.309 (inactive)	0.37	0.569	1.79	0.907	1.65
